Screening data (PubChem)
Sampled rows, rich in hits. Any-hit rate of the full collection: about 2.3%.
CHO-K1 Ca antag = counter-screen for M1 antagonists: effect in parental CHO-K1 cells; AID 602250; inhibition, % at 3 µM; ATP-induced calcium, Fluo-8 fluorescence; hit rate 0.6% among 360,000;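 active = inhibition above a per-plate cutoff, the plate's mean sample inhibition plus 3 SD, cut at about 24% in these data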;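 also: 0% = DMSO plus EC80 ATP and 100% = DMSO alone without ATP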
CHRM1 antagonist = antagonists of human M1 muscarinic receptor; AID 588852; CHO-K1 hM1, Fluo-8 calcium fluorescence, ACh EC80 antagonist; inhibition, % at 3 µM; hit rate 1.3% among 360,000;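 active = percent inhibition above its own plate's cutoff, namely the mean of that plate's compound wells plus 3 SD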;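 also: peak over basal fluorescence ratio during 140 s after agonist addition; 0% = ACh EC80 plus DMSO and 100% = DMSO alone without agonist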
Target sequence (P11229 whole entry, looked up): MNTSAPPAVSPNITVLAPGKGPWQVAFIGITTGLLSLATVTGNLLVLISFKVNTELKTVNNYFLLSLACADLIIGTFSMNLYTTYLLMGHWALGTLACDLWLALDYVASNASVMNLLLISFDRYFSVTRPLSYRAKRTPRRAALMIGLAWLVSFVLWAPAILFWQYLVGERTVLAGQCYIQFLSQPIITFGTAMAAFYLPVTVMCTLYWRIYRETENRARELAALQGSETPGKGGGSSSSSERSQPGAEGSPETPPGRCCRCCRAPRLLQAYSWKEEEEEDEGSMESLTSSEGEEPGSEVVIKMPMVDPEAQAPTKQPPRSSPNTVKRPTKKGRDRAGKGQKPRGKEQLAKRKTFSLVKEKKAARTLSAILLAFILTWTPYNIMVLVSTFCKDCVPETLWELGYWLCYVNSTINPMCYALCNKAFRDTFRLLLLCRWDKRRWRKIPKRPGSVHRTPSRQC
M1 ag = human M1 muscarinic receptor agonism | AID 588814 | P11229 | hit rate 0.33% among 360,000 | activation, % at 3 µM | CHO-K1 hM1, Fluo-8 calcium fluorescence, agonist mode; 0% DMSO, 100% acetylcholine EC100;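 active = activation above the run's mean compound activation plus 3 SD, cut at about 16% in these data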;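 also: peak over basal fluorescence ratio within a 140 s kinetic read after compound addition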
M1 PAM = human CHRM1 positive allosteric modulation; P11229; CHO-K1 hM1, Fluo-8 calcium fluorescence, ACh EC20; 0% = ACh EC20, 100% = maximal ACh; activation, % at 3 µM; hit rate 0.088% among 360,000; in the data active = activation above about 19%, passing the limit was not always enough
M1 PAM parental = nonselective activator or artifact in parental CHO-K1 calcium assay; ATP EC20, Fluo-8 calcium fluorescence; 0% at ATP EC20, 100% at ATP max; activation, % at 3 µM; hit rate 0.02% among 360,000; AID 602247;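 active = activation above the run cutoff, the mean activation of all test compounds plus 3 SD, cut at about 40% in these data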;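 also: peak over basal fluorescence ratio in a 140 s read after ATP addition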
CHO-K1 Ca ag = counter-screen for M1 agonists: effect in parental CHO-K1 cells; Fluo-8 calcium fluorescence; scaled to maximal ATP response, vehicle zero; activation, % at 3 µM; hit rate 0.48% among 360,000; AID 602248; in the data active = activation above about 15%;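 also: untransfected CHO-K1 host cells lacking M1 receptor as counterscreen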
* = called active by the depositor.

SMILES	CHO-K1 Ca antag	CHRM1 antagonist	M1 ag	M1 PAM	M1 PAM parental	CHO-K1 Ca ag
CN(CC(=O)Nc1ccc(Cl)c(Cl)c1)C(=O)/C=C/c1ccc(F)cc1	26*	0	-2	6	-9	-1
CCOC(=O)c1sc2nc(NC(=O)C(C)(C)C)sc2c1C	4	32*	-5	-19	3	5
Cc1ccc(OCCCCn2ccnc2)c([N+](=O)[O-])c1	1	2	-12	-4	6	2
Cc1ccccc1C(=O)NNC(=S)NC(=O)c1ccc(Cl)cc1Cl	12	18	85*	-25	-13	89*
CCOC(=O)C1CCCN(C(=O)c2ccc(S(=O)(=O)N3CCOCC3)cc2)C1 (centres undefined)	1	17	0	-7	-22	0
CCCN(CC(=O)Nc1ccccc1OC)Cc1c(O)ccc2ccccc12	-11	-1	-2	2	1	1
CCOC(=O)C1CCCN(C2CC(=O)N(c3cccc(C)c3)C2=O)C1 (centres undefined)	2	23	47*	-23	-2	0
CN(C)c1ccc(/C=C/C(=O)c2c(O)c3ccccc3oc2=O)cc1	3	12	30*	-12	9	32*
O=C(COc1ncnc2ccccc12)Nc1cc([N+](=O)[O-])ccc1F	3	-5	-1	4	6	17*
O=C(COc1ccc(Br)cc1)N1CCN(c2ncccn2)CC1	-10	-4	-1	4	6	2
COc1ccc(CC(=O)NC(=S)Nc2cccc(CO)c2)cc1	-18	-7	29*	5	23	13
CSc1ccc(CN2CCC(Oc3cccc(C(=O)N4CCCC4)c3)CC2)cc1	2	75*	-6	-23	-1	2
CCCCC1(COC(=O)CCC(=O)O)C(=O)N(c2ccccc2)N(c2ccccc2)C1=O	-13	-24	-3	1	26	0
FC(F)Oc1ccc(NC(=S)NCc2ccccc2)cc1	28*	12	-5	-11	-14	3
C=CCNc1nc2c(c(=O)n(C)c(=O)n2C)n1CCCCCC	12	16	-3	-1	2	2
COc1ccc(NS(=O)(=O)c2ccc(-c3cnc(C4CC4)o3)cc2)cc1OC	23	34	2	-12	-19	16*
NC(COCc1ccccc1)c1csc(Nc2ccc(C(=O)c3ccccc3)cc2)n1 (centres undefined)	2	-1	7	0	8	5
COC(=O)c1[nH]c2ccc(C)cc2c1NC(=O)CCN1CCN(Cc2ccc3c(c2)OCO3)CC1	-17	61*	-15	-33	12	1
OCCNC(=S)NCCc1ccccc1	10	6	-6	-2	-5	1
COCc1cc(C)n(CC(=O)Nc2ccc3c(c2)OCO3)c(=O)c1C#N	-13	-1	-4	2	-7	0
N#Cc1ccc(CN(c2ccncc2)S(=O)(=O)c2ccccc2)cc1	-16	-3	-8	4	17	1
CCOC(=O)c1ccc(NC(=S)NC2CC(C)(C)NC(C)(C)C2)cc1	-12	3	42*	-16	21	0
O=Cc1c[nH]c2ccc(NC(=O)OCc3ccccc3)cc12	29*	2	2	10	-28	-1
CC(OC(=O)CCCN=C1NS(=O)(=O)c2ccccc21)C(=O)c1ccccc1 (centres undefined)	-4	5	19*	-3	6	16*
Cc1ccc(S(=O)(=O)NC(=O)NCc2ccccc2)cc1	28*	11	-2	-6	-9	0
SMILES	CHO-K1 Ca antag	CHRM1 antagonist	M1 ag	M1 PAM	M1 PAM parental	CHO-K1 Ca ag
Cc1cc(C)c(C#N)c(SCc2ccccc2[N+](=O)[O-])n1	0	1	-8	1	-2	0
CCn1c(=O)c(C(=O)NNC(=O)c2ccccc2Cl)c(O)c2ccccc21	-16	2	18*	-4	22	35*
Nc1cc(Cl)ccc1C(=O)OCC(=O)NCc1cccs1	-11	7	0	-3	10	1
Cc1cccc(-n2c(CNC(=O)c3ccccc3)nnc2SCC(=O)Nc2nccs2)c1	-4	-13	-1	9	14	0
Cc1ccc(NC(=O)NCc2cccn2C)cc1C	-6	-8	-5	6	-4	0
N#CC(C#N)=C1C=C2C=C(N3CCOCC3)CCC2CC1 (centres undefined)	23	58*	124*	-25	-14	65*
CCCCCOC(=O)c1ccccc1C(=O)O	-13	-1	-3	1	2	0
Cc1cc(/C=C2\C(=N)N3C(SCc4ccccc4)=NSC3=NC2=O)c(C)n1Cc1ccccc1	-4	-5	-4	5	15	3
O=C(CCn1c(=S)oc2ccccc21)Nc1cccc(O)c1	-17	0	-3	3	9	3
O=C(COc1ccccc1)Nc1nnc(S(=O)(=O)N2CCCCCC2)s1	-3	-19	5	21	-4	0
COc1cc(CN(C)CC2CCCN(CCc3cccc(C(F)(F)F)c3)C2)ccc1O (centres undefined)	-12	49*	-9	-29	7	0
CC(C)[C@H](NC(=O)[C@H](CCCN=C(N)N)NC(=O)NC(Cc1ccccc1)C(=O)O)C(=O)NC(C=O)CCCN=C(N)N (some centres undefined)	27*	-14	-3	-2	-6	0
COc1ccc(CC(=O)NC2CC(C)(C)NC(C)(C)C2)cc1	-5	-8	-3	5	11	0
Cc1ccc(C(=O)NNC(=O)c2cccc(C)c2)cc1	-3	-11	-2	7	12	0
O=[N+]([O-])c1cc(C(F)(F)F)cc([N+](=O)[O-])c1NCCNC(=S)Nc1ccc(Cl)c(Cl)c1	27*	30	4	-10	-16	13
O=C(c1cc([N+](=O)[O-])ccc1N1CCOCC1)N1CCN(S(=O)(=O)c2ccc(F)cc2)CC1	4	28*	-2	-9	-23	0
Cc1ccc(N(C(=O)CNC(=O)c2ccco2)C(C(=O)NCC2CCCO2)c2ccccc2)cc1 (centres undefined)	-3	-9	-4	10	18	3
CC(C)NC(=O)c1cc(=O)n(C)c(=O)n1C	-13	1	-3	1	18	1
COc1ccc(OCC(=O)Nc2ccc3c(c2)nc(CCN2CCCCC2)n3C)cc1	-5	2	-5	-1	20	0
C(=C\c1ccccc1)/CN1CCN(C(c2cccc3ccccc23)c2nnnn2C2CCCC2)CC1 (centres undefined)	-12	95*	0	-20	28	9
C[C@H]1CN([C@@H](C)CO)C(=O)CCCn2nncc2CO[C@@H]1CN(C)C(=O)NC1CCCCC1	20	-6	-2	6	-9	0
